Compounds with a hit are over-represented: about 12% of the library has one in this group of screens.
TDP1 block: blocks human tyrosyl-DNA phosphodiesterase 1; Potency, µM (highest dose often 130 µM), inactives show at the top dose activity change, negative = inhibition, usual class: inhibitors; Q9NUW8; recombinant TDP1, AlphaScreen DNA substrate cleavage; hit rate 0.28% among 350,000; also: % is scaled to controls: 0 for no effect and ±100 for the full control effect; nearly all actives have a fitted effect of over 40% in size
Target sequence (Q9NUW8 whole entry, looked up): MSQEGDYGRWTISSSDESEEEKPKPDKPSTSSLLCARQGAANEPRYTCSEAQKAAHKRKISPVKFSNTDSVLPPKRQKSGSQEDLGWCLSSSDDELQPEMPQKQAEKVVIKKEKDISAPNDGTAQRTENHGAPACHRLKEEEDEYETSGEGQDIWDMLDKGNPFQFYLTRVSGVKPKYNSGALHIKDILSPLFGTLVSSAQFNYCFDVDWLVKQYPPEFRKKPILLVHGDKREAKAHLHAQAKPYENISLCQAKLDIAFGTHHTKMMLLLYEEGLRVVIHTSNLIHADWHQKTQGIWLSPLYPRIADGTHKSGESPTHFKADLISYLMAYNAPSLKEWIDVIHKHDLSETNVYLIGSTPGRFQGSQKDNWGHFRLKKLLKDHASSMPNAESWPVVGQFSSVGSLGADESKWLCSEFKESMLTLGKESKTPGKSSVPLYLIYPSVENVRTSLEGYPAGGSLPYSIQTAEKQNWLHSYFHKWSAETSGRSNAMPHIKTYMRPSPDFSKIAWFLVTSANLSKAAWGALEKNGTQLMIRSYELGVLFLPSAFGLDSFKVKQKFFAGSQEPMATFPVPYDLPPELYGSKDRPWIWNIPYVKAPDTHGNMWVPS
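Tdp1 1 nM final; 15 min RT w/ cpd; substrate 15 nM, 5 min; beads 10 ug/ml, 10 min; AlphaScreen read. Neg ctrl: no enzyme.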
JMJD2A Tudor inh: blocks the human JMJD2A Tudor domain; O75164; AlphaScreen JMJD2A-Tudor / H3K4me3 peptide binding; Potency, µM (titrated, usually from 114 µM), without a hit: at the highest dose activity change, negative = inhibition, usual class: inhibitors; hit rate 4.4% among 390,000; AID 504339; also: % is scaled to controls: 0 for no effect and ±100 for the full control effect; nearly all actives have a fitted effect of over 50% in size
G9a block: G9a (human) methyltransferase inhibition; G9a H3K9 monomethylation, AlphaScreen, 2 h; hit rate 8.8% among 350,000; Q96KQ7; Potency, µM (highest dose often 102 µM), inactives show at the highest dose activity, negative = inhibition, actives largely listed as inhibitors; also: % is scaled to controls: 0 for no effect and ±100 for the full control effect; nearly all actives have a fitted effect of over 75% in size
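Using a bead-based AlphaScreen, monomethylated H3K9 product from 2 h room-temperature reactions (G9a 20 nM, peptide 500 nM, SAM 20 uM) was detected with 0.5 ug/mL rabbit anti-H3K9me1 antibody.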
HP1b binding inh: HP1-beta chromodomain-methylated histone interaction inhibition | AlphaScreen HP1-beta / biotin-H3K9me3 peptide binding | P83916 | hit rate 0.56% among 390,000 | Potency, µM (titrated, usually from 114 µM), without a hit: at the highest dose activity change, negative = inhibition, actives largely listed as inhibitors; also: nearly all actives have a fitted effect of over 70% in size
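AlphaScreen: HP1-beta (50 nM) preformed 30 min with biotin-H3(1-18)K9me3 peptide (50 nM) in PBS pH 7.4, 0.01% Tween-20. Compound added for 30 min at RT, then streptavidin donor/nickel chelate acceptor beads (10 ug/mL) for 30 min.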
BAZ2B inh: blocks human BAZ2B | Q9UIF8 | AlphaScreen BAZ2B-H3K14Ac peptide displacement | Potency, µM (titrated, usually from 114 µM), without a hit: at the top dose activity change, negative = inhibition, actives largely listed as inhibitors | hit rate 4.4% among 360,000 | AID 504333; also: % is scaled to controls: 0 for no effect and ±100 for the full control effect; nearly all actives have a fitted effect of over 60% in size
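In this displacement format the biotinylated H3(5-23) peptide acetylated at Lys14 serves as ligand at 50 nM, with BAZ2B at 50 nM in PBS pH 7.4 containing 0.01% Tween-20. Donor and acceptor beads are 10 ug/mL final.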
Sfp PPTase inh: inhibitors of Bacillus subtilis Sfp phosphopantetheinyl transferase | Q9F4F7 | Biochemical Sfp PPTase activity, qHTS | Potency, µM, inactives show largest response in the series, negative = inhibition, usual class: inhibitors | hit rate 3.5% among 310,000;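 also: the enzyme is Sfp with the accession as filed and its product quenches rhodamine fluorescence; 0% = enzyme reaction without inhibitor and -100% = no enzyme wells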
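Compounds were incubated with enzyme (final 15 nM) for 15 min at room temperature before substrate addition started the reaction. Fluorescence at 525 nm excitation, 598 nm emission was recorded immediately and after 30 minutes.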
* hit, by the source's call; ? = inconclusive; . = no result given; ! = repeats disagree; [ ] = remark or other dose. Calls follow the shape of the dose curve; as a rule, active = well fitted curve in the direction sought with a large enough effect; inconclusive = small, poorly fitted or top-dose-only effect, or another doubt; inactive = no such curve, though single readings can be large; an effect the other way counts as inactive or inconclusive. Potency is read from the fitted curve at half-maximal effect.

SMILES	TDP1 block	JMJD2A Tudor inh	G9a block	HP1b binding inh	BAZ2B inh	Sfp PPTase inh
Nc1ccc2nn(-c3cc([N+](=O)[O-])ccc3O)nc2c1	10%	-12%	40µM*	26%	-9%	-6%
CC(C)(C)OC(=O)NCCCC1=CC2=CC(=O)C(C)(OC(=O)c3cccs3)C(=O)C2=CO1 (stereo not given)	-5%	.	.	.	.	?
COc1cccc(CN2CCNC(=O)C2CC(=O)NC2CCCCC2)c1OC (stereo not given)	2%	-6%	35µM*	44%	-14%	12%
Cc1ccc(N2CCN(/N=C/c3ccccc3[N+](=O)[O-])CC2)cc1	-5%	?	7.9µM*	?	?	7%
COc1ccc(CNC(=O)Cn2c(=O)oc3cc(S(=O)(=O)NCc4ccccc4)ccc32)cc1	0%	-12%	13%[59 µM]	19%	3%	.
COc1ccc(CCN2CC(C(=O)NC3CCCCC3)CC2=O)cc1OC (stereo not given)	.	2%	11%[59 µM]	41%	50µM*	-3%
Cc1ccc(-n2nc3c(=O)n(CCCC(=O)NCc4ccccc4Cl)nc(C)c3c2C)cc1	0%	17%	-6%	54%	-34%	-5%
COc1ccc(/C=N/NC(=S)Nc2c(C)n(C)n(-c3ccccc3)c2=O)cc1OC	-2%	-6%	.	23%	-3%	45µM*
CC1=CC(c2ccccc2)=NS(=O)(=O)N1	0%[56.1 µM]	-18%	.	38%	.	.
Cn1ccc2c(OCC(=O)NCc3ccc(F)cc3)cccc2c1=O	3%	3%	2%[59 µM]	28%	4%	.
Cc1ccccc1NC(=O)CN1C(=O)S/C(=C\c2ccc(-c3cccc(C(=O)O)c3C)o2)C1=O	5%	-16%[11.4 µM]	20µM*	-34%	-36%	-30%
C[C@@]12CCc3occc3[C@H]1CC[C@]13CC(=O)[C@@H](CC[C@H]12)C3	11%	.	.	.	.	-18%
CN(Cc1ccccc1)Cc1ccccc1	0%	.	-2%[12.7 µM]	.	.	24%
COc1cccc(Cn2c(=O)c(-c3cccs3)nc3cnc(N4CCNCC4)nc32)c1	.	.	12%[0.501 µM]	.	.	18µM*
Cc1ccc2c(C)c(C(=O)N3CCC(c4nc5ccccc5s4)CC3)oc2c1C	-6%	-6%	-3%[59 µM]	35%	-28%	.
Cc1cc(C(=O)CN2C(=O)NC(CC(C)C)C2=O)c(C)n1-c1ccccc1F (stereo not given)	2%	-10%[57.1 µM]	50µM*	38%	?	3%
COc1ccc(NC2CCCCC2NS(=O)(=O)c2ccc(C)cc2)cc1 (stereo not given)	12%	?	14µM*	?	50µM*	3%
COc1ccc(NC(=O)CNC(=O)N2CC(=O)Nc3ccccc32)cc1OC	4%	-29%	8%[59 µM]	14%	-16%	11%
CCN(Cc1ccncc1)Cc1ccc(OC)c(OC)c1	.	25µM*	.	?	?	?
COc1ccc(-c2cn3c(C)c(C(=O)Nc4cc(NC(C)=O)ccc4OC)sc3n2)cc1	-1%[56.1 µM]	-12%	14µM*	5%	-23%	79µM*
CCc1ccc(N2C(=O)CC(c3cc(OC)ccc3OC)C3=C2COC3=O)cc1 (stereo not given)	5%	-14%	-3%[59 µM]	17%	-29%	.
COc1ccc(CCNCc2c(OC)ccc3ccccc23)cc1OC	.	-9%	-42%	29%	0%	-12%
CC(=O)Nc1ccc(/C(C)=N\NC(=O)c2ccc(-c3ccccc3)cc2)cc1	0%	.	.	.	-15%	-22%
CCN1CCN(C(=O)C(C)Nc2cc(Cl)c(OC)cc2OC)CC1 (stereo not given)	0%	-29%	40µM*	11%	.	-7%
COc1ccc(NC(=S)N(Cc2ccc(N(C)C)cc2)Cc2ccco2)cc1	5%	50µM*	?	?	32µM*	-7%
SMILES	TDP1 block	JMJD2A Tudor inh	G9a block	HP1b binding inh	BAZ2B inh	Sfp PPTase inh
CCN1C(=O)/C(=C\N2CCN(C)CC2)SC1=S	2%	-19%	-28%	24%	-32%	5%
O=C(NCC1CCCN1S(=O)(=O)c1ccccc1)C(=O)NC1CC1 (stereo not given)	.	35µM*	50µM*	0%	5%	.
COc1ccc(-c2nnc(SCC(=O)N3CCCC3)o2)c(OC)c1	.	-7%	22%	10%	-1%	7%
Nc1ncnc2c1ncn2[C@H]1O[C@@H](CSCC[C@@H](N)C(=O)O)[C@H](O)[C@@H]1O	4%	.	21%[59 µM]	.	.	-29%
O=C(N=C1SC2CS(=O)(=O)CC2N1c1cccc(Cl)c1Cl)C1CC1 (stereo not given)	1%	-9%	7%	27%	-1%	7%
CCN(CC)Cc1ccc(Nc2ccnc3cc(Cl)ccc23)cc1O	3%	.	-33%[2.33 µM]	.	.	-11%
Cc1ccc(N2C(=O)NC(NS(=O)(=O)c3ccc(Cl)cc3)(C(F)(F)F)C2=O)cc1C (stereo not given)	-3%	-7%	-25%[59 µM]	26%	-9%	.
O=c1c2ccccc2sn1-c1ccccc1	12%	4µM*	?	?	7.9µM*	0.5µM*
CCC(=O)Nc1ccc(C(=O)Nc2ccc3c(c2)OCO3)cc1	-1%	-5%	49%[12.7 µM]	20%	-4%	12%
COc1ccc(-c2ccc(OC)c([C@H]3[C@H]4C=CC[C@@H](C)[C@@H]4C(=O)N3Cc3ccccc3)c2)cc1OC	2%	40µM*	-16%[59 µM]	-18%	-33%	-26%
COCCSc1ccccc1C(=O)Nc1cccnc1	9%	1%	1.6µM*	23%	-3%	?
COc1cccc(CN2C(=O)c3ccccc3S2(=O)=O)c1	11%	29%	10%[59 µM]	90%	24%	5%
O=[N+]([O-])c1cc(C(F)(F)F)ccc1N1CCN(CCO)CC1	-1%	-18%	4%	18%	-3%	21%
CCOC(=O)C1=C(C)N=c2s/c(=C\c3ccc(OCC(=O)O)c(OC)c3)c(=O)n2C1c1ccc(OC)cc1 (stereo not given)	.	79µM*	56µM*	8%	79µM*	-2%
COc1cc2cc(CN(Cc3nnnn3Cc3ccco3)C3CCCCC3)c(=O)[nH]c2cc1OC	.	?	40µM*	-16%	-10%	10µM*
Cc1ccc(CNC(=O)C2CCN(C(=O)Nc3ccc(C)cc3)CC2)cc1	11%	-10%	-1%	2%	7%	12%
COCCN(C(=O)c1ccc(N2CCCC2=O)cc1)c1c(N)n(Cc2ccccc2)c(=O)[nH]c1=O	0%	-12%	7.9µM*	35%	6%	.
O=C(NCc1cccs1)c1ccc2c(c1)sc1nc(-c3ccccc3)cn12	3%	-9%	-26%[59 µM]	25%	-9%	.
CCN1CCN(C(=S)Nc2ccc3nc(N4CCN(CC)CC4)cc(C)c3c2)CC1	8%	-25%	20µM*	13%	-4%	6%
COC(=O)c1sc(NC(=S)NC(=O)c2ccc(F)cc2)nc1C	0%	.	-1%[59 µM]	.	-21%	4%

Source: PubChem BioAssay
